# Screening data as filed in PubChem.
# TNF necrop inh: TNF-alpha cell death inhibition in Jurkat FADD-/- cells; Jurkat FADD-/- TNF necroptosis rescue, ATP luminescence, 24 h; 0 = TNF only, 100 = no-TNF cells; activation (protection from cell death), % at 10 µM; hit rate 0.068% among 220,000; AID 463075;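 active = activation, meaning protection from cell death, of at least 50% relative to plate controls; inactive = activation below 50%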;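 also: necroptosis triggered by 40 ng/mL TNF-alpha added together with compound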
# Calpain2 inh: blocks pig calpain II enzyme activity; purified calpain II, fluorogenic peptide substrate, 30 min; AID 1236; inhibition, % at 16 µM; hit rate 0.37% among 220,000;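 active = inhibition above about 50%, limit read from the data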
# HSV augment: increases HSV replication in cells; HSV replication augmentation in cells, fold increase; hit rate 0.005% among 220,000; maximum fold increase; AID 1956; in the data active = maximum fold increase above about 1.5; tested in PC3 cells
# zVAD death inh: blocks zVAD induced death of L929 cells. L929 zVAD necroptosis rescue, ATP luminescence, 24 h; with zVAD 60 µM. hit rate 0.38% among 220,000. viability rescue, % at 10 µM;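 active = activation, scaled between plate controls, above about 75%, limit read from the data; inactive = activation under that limit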
# zVAD necrop conf: confirmed blocker of zVAD induced death in L929 cells; shares compounds with zVAD death inh; L929 zVAD-induced necroptosis rescue, ATP luminescence, 24 h; activation (protection from necroptosis), % at 10 µM; hit rate 16% among 760; AID 463117;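 active = mean protection from necroptosis of at least 50% over duplicate tests; inactive = mean protection below 50%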
# Numbers stand for hits; i = inactive; nt = no result shown. Hits are enriched below; roughly 0.77% of the tested compounds scored in any of these assays.
SMILES,TNF necrop inh,Calpain2 inh,HSV augment,zVAD death inh,zVAD necrop conf
Cc1ccc(C(=O)Nc2nccs2)cc1,i,i,i,85.9,i
Cc1[nH]c2c(ccc3cccnc32)c1C,i,i,i,77.9,i
CCn1c(NC(=O)c2cccs2)nc2ccccc21,i,i,i,81,i
O=C(N/N=C/c1ccccc1)c1n[nH]c2c1CCCC2,i,i,i,82.6,i
O=C(NC1CC1)C1CCN(C2CCN(C(=O)c3ccc4cccc(F)c4n3)CC2)CC1,i,i,i,i,nt
Cc1ccc(/C=C2/SC(=S)N(CC(=O)Nc3ncc(Cc4ccc(C)cc4)s3)C2=O)cc1,i,i,i,75,i
O=C(Nc1nccs1)c1ccc(S(=O)(=O)NCc2cccs2)cc1,i,i,i,100,85
Cn1c(C(=O)NCCN2CCOCC2)cc2c(=O)n(C)c3ccccc3c21,i,i,i,i,nt
CCOC(=O)c1c(NC(=O)N/N=C/c2ccccc2OCC)sc(C(C)=O)c1C,i,i,i,i,nt
COc1ccc(/C=N/N2C(=O)C3C4C=CC(CC4)C3C2=O)c(OC)c1 (stereo unspecified),i,i,i,i,nt
O=C(Nc1ccc(Cl)c(C(F)(F)F)c1)NC1CC2CCCC(C1)N2Cc1ccccc1 (stereo unspecified),i,i,i,76,i
O=C(/C(=C/c1ccc(Cl)cc1)c1nc2ccccc2[nH]1)c1ccccc1,i,i,i,107.4,i
Nc1ccccc1C(=O)Nc1nccs1,i,i,i,91.0,i
NC(=O)c1ccc(-c2ncc(-c3ccccc3)o2)cc1,i,i,i,79,63
CCCN(CCC)CCNC(=O)c1cc2c(=O)n(C)c3ccccc3c2n1C,i,i,i,78,i
O=C(Nc1ccccc1)/C(=C1\CCCN1)[N+](=O)[O-],i,i,i,i,nt
CCn1c(SCc2ccc(C(=O)Nc3nccs3)cc2)nnc1-c1ccc(N)cc1,i,i,i,88.4,71.1
O=C(N/N=C/c1ccc(Cl)cc1)c1n[nH]c2c1CCCC2,i,i,i,i,nt
O=C(Nc1nccs1)c1ccccc1[N+](=O)[O-],i,i,i,i,nt
COc1ccc(Nc2nnc(-c3ccc(O)cc3)c3ccccc23)cc1C(N)=O,i,i,i,81.7,i
COC(=O)c1c(C)oc(C)c1S(=O)(=O)NC(c1ccccc1)c1ccccc1,i,i,i,i,nt
NC(=O)Cc1ccc(Nc2nnc(-c3ccccc3)c3ccccc23)cc1,i,i,i,i,nt
CC1=CC(C)(C)N(C(=O)c2ccccc2)c2ccc(C)cc21,i,i,nt,i,nt
O=C(CSC1=NCCN1)NC12CC3CC(CC(C3)C1)C2,i,i,i,85,i
COc1ccc(O)c(/C=N/Nc2nc3ccccc3[nH]2)c1,i,i,i,i,nt
SMILES,TNF necrop inh,Calpain2 inh,HSV augment,zVAD death inh,zVAD necrop conf
O=C(NCCCn1ccnc1)c1cc(-c2cccs2)on1,i,i,i,76.0,i
Cc1cccc(Nc2ncnc3c2cnn3C)c1,i,i,i,i,nt
COc1cc(/C=N/Nc2nc3ccccc3[nH]2)cc(Br)c1OCC(=O)N(C)C,64,i,i,75,60
CC(C)(C)c1cc(NCc2ccccn2)n2ncc(-c3ccc(Cl)cc3)c2n1,i,i,i,77,i
COc1cc(/C=N/Nc2nc(=O)[nH]nc2C)ccc1O,i,i,i,i,nt
O=C(NCCN1C(=O)C2C3C=CC(C3)C2C1=O)Nc1ccc(Br)cc1 (stereo unspecified),i,i,i,76,i
COc1ccc(NC(=O)COC(=O)C23CC4CC(CC(Cl)(C4)C2)C3)c(OC)c1,i,i,i,i,nt
CCNC(=O)CC1C(=O)N(CC)C(=S)N1NC(=O)c1ccccc1 (stereo unspecified),i,i,i,i,nt
COc1ccc(-c2nnc3sc(C4CCCCC4)nn23)cc1OC,i,i,i,76.1,i
CCOC(=O)C1CCCc2c1[nH]c1ccc(Cl)cc21 (stereo unspecified),i,i,i,i,nt
Cc1ccc(-n2c(-c3ccccc3)c[n+]3c2CCc2ccccc2-3)c(C)c1,i,i,i,i,nt
Cc1nc(-c2ccc(S(=O)(=O)Nc3cccc(S(N)(=O)=O)c3)s2)cs1,i,i,i,i,nt
CC1CCCCC1NC(=O)Cn1nnc(-c2ccc(Cl)cc2)n1 (stereo unspecified),i,i,i,78.2,i
COc1ccc(OC)c(C2=Nn3c(nnc3-c3ccco3)SC2)c1,i,i,i,i,nt
COc1cc(/C=N/Nc2nc3ccccc3[nH]c2=O)ccc1O,i,i,i,78,i
c1ccc(-c2cnc(-c3cccnc3)o2)cc1,i,i,i,79,i
CCOC(=O)Cn1c(=O)oc2cc(S(=O)(=O)N(C)c3cccc(C)c3)ccc21,i,i,i,i,nt
O=C(O)c1ccccc1N/C=C\[N+](=O)[O-],i,i,i,i,nt
COc1cccc(NC(=O)Nc2cc(Cl)ccc2C)c1,i,i,i,76.8,i
O=C(Nc1ccc(NC(=S)NC(=O)c2cccs2)cc1)c1ccccc1,i,i,i,i,nt
O=C(Nc1ccc(NC(=S)NC(=O)C(c2ccccc2)c2ccccc2)cc1)c1ccccc1,i,nt,i,78,i
CC(=O)Nc1cc(-c2ccc(Cl)cc2)[nH]n1,i,i,i,87,i
O=C(CN1CCN(c2ccccc2)CC1)N1N=CCC1c1ccccc1 (stereo unspecified),i,i,i,i,nt
Cn1ncc2c(Nc3ccc4ccccc4c3)ncnc21,i,i,i,92,i
COc1ccc(-c2[nH]ncc2CN(C)Cc2nonc2C)c(OC)c1,i,i,i,i,nt
SMILES,TNF necrop inh,Calpain2 inh,HSV augment,zVAD death inh,zVAD necrop conf
COc1ccc(OCC(=O)Nc2ccc(C)c(S(=O)(=O)N(C)C)c2)cc1,i,i,i,80.6,i
O=C(Nc1ccc([N+](=O)[O-])cc1)C1CC1(c1ccccc1)c1ccccc1 (stereo unspecified),i,i,i,i,nt
CN(c1ccccc1)S(=O)(=O)c1ccc(C(=O)Nc2nccs2)cc1,i,i,i,i,nt
Cc1ccc(NC(=O)n2ccc(-c3ccc(-n4ccnc4)cc3)n2)cc1,i,i,i,82.1,i
O=C(COC(=O)c1cccc(C(=O)OCC(=O)NC2CC2)n1)NC1CC1,i,i,i,i,nt
O=C1C[C@H]2[C@H](CO)[C@@H](OC(=O)c3ccc(-c4ccccc4)cc3)C[C@H]2O1,i,i,i,i,nt
Cc1ccc(Cl)cc1NC(=O)CCN1C(=O)C2C3CCC(C3)C2C1=O (stereo unspecified),i,i,i,i,nt
CCOC(=O)C1CSc2[nH]c(=O)sc2C1c1ccccc1 (stereo unspecified),i,i,i,i,nt
S=C(Sc1ccc(Cl)cc1)Sc1ccc(Cl)cc1,i,i,i,76.2,i
Cc1cc(NC(=O)CN2C(=O)c3ccccc3C2=O)no1,i,i,i,i,nt
Cc1ccc(NC(=O)C2CCCN2C(=O)NC2CCCCC2)c(C)c1 (stereo unspecified),i,i,i,i,nt
Nc1ccc(C(=O)Nc2nccs2)cc1,i,i,i,80.6,i
